Data on seven compounds can be found in PubChem BioAssay (Tox21).

The nature of assay [1]: qHTS assay to identify small molecule antagonists of the androgen receptor (AR) signaling pathway using the MDA cell line in the presence of 0.5 nM R1881 - cell viability counter screen (AID 1259242). Further: nearly all actives have a fitted effect of over 45% in size. Put shortly: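 MDA-kb2 cells (human breast carcinoma, stably carrying MMTV-luciferase reporter) were exposed to compounds with 0.5 nM R1881 (final) for 16 hr at 37C, 0% CO2; viability then read as live-cell protease fluorescence (CellTiter-Fluor, 30 min) in the same wells.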
In general terms: In qHTS, concentration-response curves come from the screen itself.

Assay [2] addresses Estrogen receptor (Homo sapiens) (UniProt P03372). In words: qHTS assay to identify small molecule antagonists of the estrogen receptor alpha (ER-alpha) signaling pathway using the BG1 cell line in the presence of 0.1 nM 17-beta-estradiol (AID 1259244). Further: nearly all actives have a fitted effect of over 50% in size. Put shortly:
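VM7Luc4E2 cells (endogenous full-length ER-alpha, stable 4xERE-luciferase) were grown 5 days in phenol red-free medium with charcoal-stripped FBS, then exposed 22 h at 37C to compounds plus 0.1 nM (final) 17beta-estradiol; ONE-Glo luminescence read-out.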

Assay [3] in a line: qHTS assay to identify small molecule phospholipidosis (PLD) inducers (AID 1259344; active means well fitted curve in the direction sought with a large enough effect; an effect the other way counts as inactive or inconclusive). Put shortly:
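Phospholipidosis is scored by imaging LipidTOX-stained pits in HepG2 cells exposed to compound for 24 h at 37 C; pit counts and integrated intensities per well and per cell serve as outputs.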

A short description of assay [4]: qHTS assay to identify small molecule HDAC inhibitors (AID 1259364). Further: nearly all actives have a fitted effect of over 45% in size. Further: potency means the concentration at half of the fitted maximal effect. The method, boiled down: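 Wild-type HCT-116 cells were plated overnight, exposed to compounds for 2 h at 37 °C, then given HDAC-Glo class I/II luminogenic reagent for 30 min at room temperature before luminescence was read.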
A short description of assay [5]: qHTS assay to identify small molecule HDAC inhibitors - cell viability counter screen (AID 1259365). Further: series mostly up to about 92 µM; nearly all actives have a fitted effect of over 50% in size. Put shortly: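 CellTiter-Glo luminescence (30 min, room temperature) reported viability after a 2 h compound exposure at 37 C. Cells: wild-type HCT-116, 1,500 per well, seeded the night before.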
Assay [6] can be described thus: qHTS assay to identify small molecule agonists of the sonic hedgehog signaling (Shh) pathway - cell viability counter screen (AID 1259366). Further: nearly all actives have a fitted effect of over 50% in size. Put shortly:
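Cytotoxicity counter screen: CellTiter-Fluor reagent added after 23 h compound exposure, then 1 h at 37C and fluorescence read. Cells were 3T3 Gli1-Luc, seeded 2,000 per well and dosed 4 h post-plating.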

A short description of assay [7]: qHTS assay to identify small molecule antagonists of the sonic hedgehog signaling (Shh) pathway - cell viability counter screen (AID 1259367). Further: nearly all actives have a fitted effect of over 55% in size. Further: potency means the concentration at half of the fitted maximal effect. The method, boiled down:
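Cells: 3T3 Gli1-Luc, 2,000/well, 4 hr pre-incubation. Compounds in DMSO, then conditioned medium. Incubation 24 hr, 37C, 5% CO2. CellTiter-Fluor at 23 hr, 1 hr, fluorescence.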

Assay [8] is described as follows: qHTS assay to identify small molecule agonists of the sonic hedgehog signaling (Shh) pathway (AID 1259368; calls by dose curve; further: series mostly up to about 92 µM; nearly all actives have a fitted effect of over 15% in size). Put shortly:
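NIH/3T3-derived 3T3Gli1-Luc cells carrying a stably integrated Gli1 response element–firefly luciferase reporter were plated, left 4 hr at 37 C, then given compounds in DMSO for 24 hr. Luminescence was read 30 min after adding luciferase reagent.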

Assay [9] can be described thus: qHTS assay to identify small molecule antagonists of the sonic hedgehog signaling (Shh) pathway (AID 1259369; calls by dose curve; further: nearly all actives have a fitted effect of over 45% in size; further: potency means the concentration at half of the fitted maximal effect). Put shortly: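 NIH/3T3-derived 3T3Gli1-Luc cells with stably integrated Gli1-Luc reporter were preincubated 4hr at 37 C, then given compounds in DMSO plus Shh conditioned medium and incubated 24hr. Firefly luciferase luminescence read after 30min reagent at room temperature.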

Assay [10] concerns the target Estrogen receptor beta (Homo sapiens) (UniProt Q92731). The experiment in a line: qHTS assay to identify small molecule agonists of the estrogen receptor beta (ER-beta) signaling pathway (AID 1259377; active means well fitted activation curve with a large enough effect in the signal ratio in the repeat runs, not every such curve was filed as active; the % refers to the signal ratio). The method, boiled down: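 Ratiometric beta-lactamase FRET read-out came after 2 h substrate loading at room temperature. It followed 16 h compound treatment at 37C of GripTite HEK293T cells carrying a UAS-bla reporter, plated in 2% charcoal-stripped FBS medium.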

For assay [11] the target is unchanged. In words: qHTS assay to identify small molecule antagonists of the estrogen receptor beta (ER-beta) signaling pathway (AID 1259378; active means well fitted inhibition curve with a large enough effect in the signal ratio in the repeat runs, not every such curve was filed as active; the % refers to the signal ratio). The method, boiled down:
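Antagonist mode: compounds added to beta-lactamase reporter HEK293T ER-beta-UAS cells stimulated with E2 (1nM final), 16 hr at 37C. LiveBLAzer B/G FRET substrate, 2 hours room temperature, fluorescence read-out.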

Assay [12] can be described thus: qHTS assay to identify small molecule agonists of the androgen receptor (AR) signaling pathway in the presence of an antagonist - cell viability counter screen (AID 1259379). Further: series mostly up to about 92 µM; nearly all actives have a fitted effect of over 25% in size. Put shortly: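 MDA-kb2 human breast carcinoma cells (stable MMTV-luciferase, AR/GR responsive) were seeded 3,000 cells/well, pre-incubated 5 hr at 37C without CO2, then given 3.0uM nilutamide and compounds at 15 concentrations for 16 hr. Viability was read by CellTiter-Fluor fluorescence.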

Assay [13] in a line: qHTS assay to identify small molecule agonists of the estrogen receptor beta (ER-beta) signaling pathway - cell viability counter screen (AID 1259380). Further: nearly all actives have a fitted effect of over 30% in size. Further: potency means the concentration at half of the fitted maximal effect. Put shortly:
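ER-beta-UAS-bla HEK293T cells in medium with 2% charcoal-stripped FBS were preincubated 6 hr at 37C, dosed with compound in DMSO for 16 hr, then after the bla read, CellTiter-Glo was added for 30 min at room temperature; luminescence recorded.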

Assay [14] in a line: qHTS assay to identify small molecule antagonists of the estrogen receptor beta (ER-beta) signaling pathway - cell viability counter screen (AID 1259382). Further: series mostly up to about 92 µM; nearly all actives have a fitted effect of over 55% in size. The method, boiled down: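 ER-beta-UAS-bla HEK293T cells (2,000/well, 2% charcoal-stripped FBS) were pre-incubated 6 hr at 37C, then given compound plus 1nM final 17-beta-estradiol for 16 hr. Viability was read in the same wells by CellTiter-Glo luminescence after 30 min at room temperature.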

In assay [15] the target is Estrogen receptor (Homo sapiens) (UniProt P03372). The experiment in a line: qHTS assay to identify small molecule agonists of the estrogen receptor alpha (ER-alpha) signaling pathway in the presence of an antagonist (AID 1259383; calls by dose curve; further: top concentration of the series differs between compounds; nearly all actives have a fitted effect of over 15% in size). Put shortly:
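VM7Luc4E2 cells (endogenous full-length ER-alpha, 4×ERE-luciferase) were precultured 5 days in phenol red-free medium with 10% charcoal-stripped FBS, given 10.0nM ICI-182,780 (final), then treated with compounds at 15 concentrations for 22hr at 37C; luminescence read with ONE-Glo.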

The nature of assay [16]: qHTS assay to identify small molecule agonists or antagonists of the thyroid stimulating hormone receptor (TSHR) signaling pathway - wild type cell line counter screen (AID 1259384; calls by dose curve). Put shortly:
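Counter screen in untransfected Hek293: compounds (15-point titration, triplicate) plus phosphodiesterase inhibitor Ro20-1724 added after 18 h plating; 30 min RT. Intracellular cAMP via competitive d2/cryptate immunoassay, 1 h incubation.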

For assay [17], the target named is Thyrotropin receptor (Homo sapiens) (UniProt P16473). In words: qHTS assay to identify small molecule antagonists of the thyroid stimulating hormone receptor (TSHR) signaling pathway (AID 1259385; calls by dose curve; further: nearly all actives have a fitted effect of over 20% in size). The method, boiled down: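 Antagonist mode: compound-treated TSHR-expressing HEK293 cells were stimulated with 1.5 ng/mL TSH (final) in presence of Ro20-1724 for 30 min at RT. HTRF cAMP detection after 1 h; each compound tested at 15 concentrations, triplicate.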

The nature of assay [18]: qHTS assay to identify small molecule agonists of the estrogen receptor alpha (ER-alpha) signaling pathway in the presence of an antagonist - cell viability counter screen (AID 1259386). Further: series mostly up to about 92 µM; nearly all actives have a fitted effect of over 30% in size. The method, boiled down: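 VM7Luc4E2 cells (endogenous full-length ER-alpha, 4×ERE-luciferase) were held 5 days in phenol red-free medium with 10% charcoal-stripped FBS, plated, then given 10.0nM ICI-182,780 and compounds at 15 concentrations for 22hr at 37C; viability read by CellTiter-Fluor fluorescence.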

Assay [19] deals with Androgen receptor (Homo sapiens) (UniProt P10275). In words: qHTS assay to identify small molecule antagonists of the androgen receptor (AR) signaling pathway using the MDA cell line in the presence of 0.5 nM R1881 (AID 1259243). Further: nearly all actives have a fitted effect of over 50% in size. Put shortly:
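MDA-kb2 human breast carcinoma cells carrying an MMTV-luciferase reporter (AR- and GR-responsive) were plated, rested 5 hr at 37C, dosed with compounds, then stimulated with 0.5 nM R1881 (final) for 16 hr; luminescence was read after ONE-Glo.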

Assay [20] has the same target. The experiment in a line: qHTS assay to identify small molecule agonists of the androgen receptor (AR) signaling pathway in the presence of an antagonist (AID 1259381; calls by dose curve; further: nearly all actives have a fitted effect of over 15% in size). Put shortly:
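MDA-kb2 human breast carcinoma cells carrying an MMTV-luciferase reporter (AR- and GR-responsive) were treated with compounds at 15 concentrations plus 3.0uM final nilutamide for 16hr at 37C without CO2; luminescence was read after ONE-Glo addition.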

“And” between values parts separate entries of the source, which are not always exact repeats. Identical values can stand only once. Inconclusive results are not listed. Where a structure was tested more than once in an assay, its records may differ in their call. The source made the active and inactive calls. Unless noted, the call rests on the fitted dose curve; in most records, active means well fitted curve in the direction sought with a large enough effect in the repeat runs; inconclusive means weak or mixed curves; inactive means no such curve, though single readings can be large; an effect the other way counts as inactive or inconclusive.

Chain of Estrogen receptor beta (Homo sapiens) (Q92731 whole entry, looked up): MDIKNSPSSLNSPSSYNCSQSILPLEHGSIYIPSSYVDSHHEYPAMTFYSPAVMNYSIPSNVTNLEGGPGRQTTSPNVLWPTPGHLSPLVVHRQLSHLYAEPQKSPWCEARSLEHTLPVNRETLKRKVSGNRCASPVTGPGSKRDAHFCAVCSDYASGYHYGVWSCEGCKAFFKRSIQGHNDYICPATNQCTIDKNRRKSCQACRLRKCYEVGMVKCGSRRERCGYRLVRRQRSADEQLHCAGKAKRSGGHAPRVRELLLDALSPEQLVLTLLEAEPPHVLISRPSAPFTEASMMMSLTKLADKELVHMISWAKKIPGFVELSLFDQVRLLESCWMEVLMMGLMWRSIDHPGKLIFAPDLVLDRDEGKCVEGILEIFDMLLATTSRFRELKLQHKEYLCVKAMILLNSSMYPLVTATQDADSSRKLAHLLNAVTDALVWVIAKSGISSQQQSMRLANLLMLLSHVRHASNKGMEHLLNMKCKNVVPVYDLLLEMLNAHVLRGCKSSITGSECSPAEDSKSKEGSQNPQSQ
Chain of Thyrotropin receptor (Homo sapiens) (P16473 whole entry, looked up): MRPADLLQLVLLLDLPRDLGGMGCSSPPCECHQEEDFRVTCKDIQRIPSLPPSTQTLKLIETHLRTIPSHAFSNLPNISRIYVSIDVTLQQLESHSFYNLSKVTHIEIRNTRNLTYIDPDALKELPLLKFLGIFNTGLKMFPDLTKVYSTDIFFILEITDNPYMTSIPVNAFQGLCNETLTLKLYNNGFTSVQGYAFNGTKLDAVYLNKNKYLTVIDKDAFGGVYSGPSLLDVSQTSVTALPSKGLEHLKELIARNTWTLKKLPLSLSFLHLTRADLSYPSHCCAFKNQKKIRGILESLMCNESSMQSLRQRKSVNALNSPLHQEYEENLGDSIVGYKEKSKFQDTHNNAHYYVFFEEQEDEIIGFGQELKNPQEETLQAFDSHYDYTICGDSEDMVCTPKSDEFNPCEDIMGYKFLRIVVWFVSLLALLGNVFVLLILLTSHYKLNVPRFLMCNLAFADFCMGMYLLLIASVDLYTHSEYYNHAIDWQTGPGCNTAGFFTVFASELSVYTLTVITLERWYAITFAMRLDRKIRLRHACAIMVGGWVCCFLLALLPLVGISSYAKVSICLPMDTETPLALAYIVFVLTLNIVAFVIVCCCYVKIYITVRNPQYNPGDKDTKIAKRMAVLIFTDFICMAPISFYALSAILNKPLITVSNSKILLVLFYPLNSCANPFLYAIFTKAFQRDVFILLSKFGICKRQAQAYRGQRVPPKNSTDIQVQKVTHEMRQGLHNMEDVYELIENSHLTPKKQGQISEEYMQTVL
Chain of Androgen receptor (Homo sapiens) (P10275 whole entry, looked up): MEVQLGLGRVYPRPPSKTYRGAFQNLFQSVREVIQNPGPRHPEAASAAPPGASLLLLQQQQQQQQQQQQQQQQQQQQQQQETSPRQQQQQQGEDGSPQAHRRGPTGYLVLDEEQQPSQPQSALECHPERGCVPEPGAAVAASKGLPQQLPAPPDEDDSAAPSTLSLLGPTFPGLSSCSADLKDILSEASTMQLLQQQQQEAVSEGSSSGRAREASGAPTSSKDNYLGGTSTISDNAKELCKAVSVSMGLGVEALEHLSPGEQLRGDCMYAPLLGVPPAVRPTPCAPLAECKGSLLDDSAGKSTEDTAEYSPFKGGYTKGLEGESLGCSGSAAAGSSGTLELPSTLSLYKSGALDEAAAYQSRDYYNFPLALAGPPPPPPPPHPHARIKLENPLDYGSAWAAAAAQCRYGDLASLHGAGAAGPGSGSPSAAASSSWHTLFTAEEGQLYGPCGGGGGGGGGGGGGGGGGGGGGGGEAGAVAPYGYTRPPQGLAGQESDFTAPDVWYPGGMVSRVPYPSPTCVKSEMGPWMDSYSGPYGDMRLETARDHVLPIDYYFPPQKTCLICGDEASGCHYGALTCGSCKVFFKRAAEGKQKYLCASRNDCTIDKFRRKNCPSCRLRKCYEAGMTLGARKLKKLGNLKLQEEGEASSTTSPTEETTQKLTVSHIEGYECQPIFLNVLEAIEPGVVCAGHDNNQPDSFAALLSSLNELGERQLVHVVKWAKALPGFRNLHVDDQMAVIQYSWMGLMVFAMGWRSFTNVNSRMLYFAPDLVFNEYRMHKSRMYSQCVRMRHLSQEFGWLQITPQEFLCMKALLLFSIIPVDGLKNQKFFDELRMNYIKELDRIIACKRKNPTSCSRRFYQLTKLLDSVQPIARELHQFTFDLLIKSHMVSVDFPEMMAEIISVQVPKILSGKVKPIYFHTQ
Chain of Estrogen receptor (Homo sapiens) (P03372 whole entry, looked up): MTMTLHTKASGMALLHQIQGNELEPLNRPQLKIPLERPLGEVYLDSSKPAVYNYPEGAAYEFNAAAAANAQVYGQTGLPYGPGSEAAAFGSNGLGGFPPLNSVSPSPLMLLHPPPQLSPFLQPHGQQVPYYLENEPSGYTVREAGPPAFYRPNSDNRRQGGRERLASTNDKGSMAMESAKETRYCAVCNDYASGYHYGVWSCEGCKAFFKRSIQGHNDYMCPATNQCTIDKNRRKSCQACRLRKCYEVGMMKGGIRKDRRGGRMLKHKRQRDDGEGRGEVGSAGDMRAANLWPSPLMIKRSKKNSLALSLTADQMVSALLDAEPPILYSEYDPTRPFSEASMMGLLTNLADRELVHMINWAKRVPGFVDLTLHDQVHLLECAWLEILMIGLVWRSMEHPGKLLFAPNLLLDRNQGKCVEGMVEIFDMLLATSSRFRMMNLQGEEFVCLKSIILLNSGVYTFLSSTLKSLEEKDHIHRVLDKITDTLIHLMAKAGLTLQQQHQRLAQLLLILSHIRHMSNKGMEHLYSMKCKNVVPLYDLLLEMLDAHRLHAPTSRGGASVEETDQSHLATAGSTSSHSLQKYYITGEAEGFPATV

For `CCCCCCCC/C=C\CCCCCCCC(=O)O`, the Potency result in assay [1], in assay [2], in [3], in [4], in [6] and in assay [7] was “inactive” in each case. The Potency result in assay [8], in [9], in assay [10], in assay [11], in assay [12] and in [13] was “inactive” throughout. The Potency entry in assay [14], in [15], in assay [16] and in assay [17] was “inactive” throughout. In assay [5], the result was inactive.

In the case of `Cc1ccc(/C(=C\CN2CCCC2)c2ccccn2)cc1`, the Potency result in assay [1], in [2], in assay [3], in assay [6], in assay [8] and in [12] was “inactive” throughout. Besides, the Potency entry in assay [13], in [14], in assay [15], in [16], in assay [17] and in assay [18] was “inactive” each time. In addition, the compound was called inactive in [5]. Further, the Potency in [7] was 36.2 µM (active) and inactive; in [9], 25.6 µM (active).

In the case of `CC(=O)[C@@]1(O)CC[C@H]2[C@@H]3C[C@H](C)C4=CC(=O)C=C[C@]4(C)[C@@]3(F)[C@@H](O)C[C@@]21C`, the Potency result in assay [1], in assay [2], in [3], in [6], in [7] and in [8] was “inactive” each time. In addition, the Potency result in [10], in assay [11], in assay [12], in assay [13], in [14] and in assay [15] was “inactive” throughout. Besides, the Potency result in assay [18] is “inactive”. In addition, the result in [5] was inactive. The Potency in assay [9] was 6.11 µM (active) and inactive.

As for `CN(C)/N=N/c1nc[nH]c1C(N)=O`, the Potency result in [1], in assay [2], in [3], in [4], in assay [6] and in assay [7] was “inactive” each time. Further, the Potency result in [8], in assay [9], in assay [10], in assay [11], in assay [12] and in [13] was “inactive” each time. Moreover, the Potency result in assay [14], in assay [15], in assay [16], in [17] and in [18] was “inactive” in each case. Also, in assay [5], the call was inactive.

With `CC/C=C\C/C=C\C/C=C\CCCCCCCC(=O)O`, the Potency entry in assay [1], in assay [2], in assay [3], in assay [4], in [6] and in [7] was “inactive” in each case. In addition, the Potency result in assay [8], in [10], in assay [11], in [12], in assay [14] and in assay [15] was “inactive” throughout. In addition, the Potency entry in assay [16] and in [17] was “inactive” each time. For the same compound, the call in assay [5] was inactive. Further, the Potency in assay [13] is 24.1 µM (active) and inactive.

For the compound `CN(Cc1cnc2nc(N)nc(N)c2n1)c1ccc(C(=O)N[C@@H](CCC(=O)O)C(=O)O)cc1`, the Potency entry in [1], in [19], in assay [2], in assay [3], in assay [4] and in assay [6] was “inactive” each time. Further, the Potency result in [7], in assay [8], in assay [9], in assay [10], in assay [11] and in assay [12] was “inactive” throughout. Moreover, the Potency entry in assay [20], in assay [15] and in assay [17] was “inactive” each time. In assay [5], the compound was called inactive. Also, the Potency in [13] was 172 nM (active) and 133 nM (active).

`COc1ccc2nc(N)sc2c1`: the Potency result in [1], in [19], in assay [2], in assay [6], in assay [7] and in assay [8] was “inactive” throughout. Also, the Potency result in assay [9], in assay [10], in assay [11], in assay [12], in assay [13] and in assay [20] was “inactive” throughout. The Potency entry in [14], in [15], in assay [16] and in [18] was “inactive” each time. The Potency in assay [4] is 27.3 µM (active) and 24.3 µM (active). Also, the result in assay [5] was inactive.
